# Reference: PubChem BioAssay (EPA / NIEHS)
# Active and inactive are the calls of the source. Rule for the calls: active = hit-call score of the fitted dose curve at least 0.9, where 1 is the maximum; inactive = score below 0.9.
# Columns and labels:
# [1] = BSK_CASM3C_SRB: Viability Assessment in the BioMAP Diversity Plus: CASM3C Assay (AID 2283050); conditions: primary human coronary artery smooth muscle cells;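 note: total protein by SRB staining as cytotoxicity measure in parallel cultures; cells exposed to compound for 24 h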
# [2] = read-out: Thrombomodulin, THBD (gene 7056); assay: BSK_CASM3C_Thrombomodulin: BioMAP Diversity Plus: CASM3C Assay for Thrombomodulin Biomarker Activity (AID 2283051); conditions: primary human coronary artery smooth muscle cells; actives raise or lower the signal;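 note: thrombomodulin protein level measured by ELISA 24 h after dosing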
# [3] = read-out: Tissue Factor, F3 (gene 2152); assay: BSK_CASM3C_TissueFactor: BioMAP Diversity Plus: CASM3C Assay for Tissue Factor Biomarker Activity (AID 2283052); conditions: primary human coronary artery smooth muscle cells; actives raise or lower the signal;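 note: cell surface tissue factor protein level read by ELISA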
# [4] = read-out: Urokinase-type plasminogen activator receptor (uPAR), PLAUR (gene 5329); assay: BSK_CASM3C_uPAR: BioMAP Diversity Plus: CASM3C Assay for Urokinase-type plasminogen activator receptor (uPAR) Biomarker Activity (AID 2283054); conditions: primary human coronary artery smooth muscle cells; actives raise or lower the signal;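 note: cell-surface uPAR protein level quantified by ELISA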
# [5] = read-out: Vascular cell adhesion molecule 1 (VCAM1), VCAM1 (gene 7412); assay: BSK_CASM3C_VCAM1: BioMAP Diversity Plus: CASM3C Assay for Vascular cell adhesion molecule 1 (VCAM1) Biomarker Activity (AID 2283055); conditions: primary human coronary artery smooth muscle cells; actives raise or lower the signal;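 note: VCAM-1 protein level quantified by ELISA on the cells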
# [6] = read-out: Collagen III, COL3A1 (gene 1281); assay: BSK_hDFCGF_CollagenIII: BioMAP Diversity Plus: hDFCGF Assay for Collagen III Biomarker Activity (AID 2283056); conditions: primary human foreskin fibroblasts; actives raise or lower the signal
# Outline: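 ELISA read-out of collagen III from human skin fibroblast cultures sampled 24 h post-dosing. Values were derived by bidirectional fitting relative to the DMSO vehicle control.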
# [7] = read-out: Epidermal growth factor receptor (EGFR), EGFR (gene 1956); assay: BSK_hDFCGF_EGFR: BioMAP Diversity Plus: hDFCGF Assay for Epidermal growth factor receptor (EGFR) Biomarker Activity (AID 2283057); conditions: primary human foreskin fibroblasts; actives raise or lower the signal
# Outline: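 Cell-based multiplexed assay in primary human foreskin fibroblasts. EGFR is read by ELISA 24 h after treatment and compared with DMSO controls.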
# [8] = read-out: Interleukin-8 (IL8), CXCL8 (gene 3576); assay: BSK_hDFCGF_IL8: BioMAP Diversity Plus: hDFCGF Assay for Interleukin-8 (IL8) Biomarker Activity (AID 2283058); conditions: primary human foreskin fibroblasts; actives raise or lower the signal
# Outline: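 Cells used are human skin primary fibroblasts. Chemical is added, cultures run 24 h, then IL-8 is quantified by ELISA, and gain or loss versus DMSO control is fitted in both directions.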
# [9] = BSK_hDFCGF_Proliferation: Cell Proliferation Assessment in the BioMAP Diversity Plus: hDFCGF Assay (AID 2283059); conditions: primary human foreskin fibroblasts;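 note: curves fitted for both rise and fall of signal versus DMSO baseline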
# Outline: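 Total protein read at 560 nm after 0.1% SRB staining of TCA-fixed human skin fibroblasts, […]. Activity is fitted in both directions relative to DMSO as baseline.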
Structure (SMILES),outcome [1],outcome [2],outcome [3],outcome [4],outcome [5],AC50 [6],outcome [7],outcome [8],outcome [9],outcome [6],AC50 [9],AC50 [7]
CC(C)N1C(=O)c2ccccc2NS1(=O)=O,inactive,inactive,inactive,inactive,inactive,0.144 µM (active),inactive,inactive,inactive,,,
COc1ccc(-c2ccccc2)cc1NNC(=O)OC(C)C,inactive,inactive,inactive,inactive,inactive,,inactive,inactive,inactive,inactive,,
CC1(C)C(C=C(Cl)Cl)C1C(=O)OC(C#N)c1cccc(Oc2ccccc2)c1 (stereo unspecified),inactive,inactive,inactive,inactive,inactive,,inactive,inactive,inactive,inactive,,
COP(=S)(OC)SCn1nnc2ccccc2c1=O,inactive,inactive,inactive,inactive,inactive,,inactive,inactive,,inactive,26.2 µM (active),
Cc1cc(C)nc(Nc2ccccc2)n1,inactive,inactive,inactive,inactive,inactive,,inactive,inactive,inactive,inactive,,
CCC(C)n1c(=O)[nH]c(C)c(Br)c1=O (stereo unspecified),inactive,inactive,inactive,inactive,inactive,,inactive,inactive,inactive,inactive,,
CN=C=S,inactive,inactive,inactive,inactive,inactive,,,inactive,inactive,inactive,,5.42 µM (active)
N#Cc1c(Cl)cccc1Cl,inactive,inactive,inactive,inactive,inactive,,inactive,inactive,inactive,inactive,,
COc1cc(OC)nc(NC(=O)NS(=O)(=O)c2ncccc2OCC(F)(F)F)n1,inactive,inactive,inactive,inactive,inactive,,inactive,inactive,inactive,inactive,,
